These results are taken from publication doi:10.1101/2024.03.05.583629.

For one assay, the target named is pT7_6His-AlfaTag-HOXD13 (human, UniProt P35453 263-343). Description: PADIT-seq. Particulars: dsDNA, one strand shown.
For another assay, the target named is pT7_6His-AlfaTag-ZIF268 (human, UniProt P18146 335-423). Description: PADIT-seq. Particulars: dsDNA, one strand shown.

pT7_6His-AlfaTag-HOXD13, sequence (P35453 263-343): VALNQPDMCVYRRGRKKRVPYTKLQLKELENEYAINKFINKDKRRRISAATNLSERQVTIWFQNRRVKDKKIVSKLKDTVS

Turning to “CTCGAGGATATCAAGATCTGGCCTCGGCCGCCTACGCGGAACCTCTAGCTAGCCGACTCACTATAGGGATAATCGCCCTGAGCAAAGACC”, the binding signal is -0.992 ± 0.109 log2FC in the assay with pT7_6His-AlfaTag-HOXD13 and 1.76 ± 0.0783 log2FC with pT7_6His-AlfaTag-ZIF268.

Consider “CTCGAGGATATCAAGATCTGGCCTCGGCGCGTTGGCGGGAACCTCTAGCTAGCCGACTCACTATAGGGATAATCGCCCTGAGCAAAGACC”, for which the binding signal in the assay with pT7_6His-AlfaTag-HOXD13 was -1.07 ± 0.16 log2FC; with pT7_6His-AlfaTag-ZIF268, 1.75 ± 0.117 log2FC.

Regarding “CTCGAGGATATCAAGATCTGGCCTCGGCTTATGGGCGGGAACCTCTAGCTAGCCGACTCACTATAGGGATAATCGCCCTGAGCAAAGACC”, the binding signal came out at 1.03 ± 0.0902 log2FC with pT7_6His-AlfaTag-HOXD13 and 0.0657 ± 0.0898 log2FC with pT7_6His-AlfaTag-ZIF268.

Take “CTCGAGGATATCAAGATCTGGCCTCGGCCTTTTATCGGGAACCTCTAGCTAGCCGACTCACTATAGGGATAATCGCCCTGAGCAAAGACC”: the binding signal with pT7_6His-AlfaTag-HOXD13 was determined as 1.63 ± 0.0763 log2FC; in the assay with pT7_6His-AlfaTag-ZIF268, 0.0806 ± 0.0794 log2FC.

Consider “CTCGAGGATATCAAGATCTGGCCTCGGCATTTTATATGGAACCTCTAGCTAGCCGACTCACTATAGGGATAATCGCCCTGAGCAAAGACC”, for which the values for the binding signal with pT7_6His-AlfaTag-HOXD13 and in the assay with pT7_6His-AlfaTag-ZIF268 were 3.31 ± 0.0819 log2FC and 0.238 ± 0.0895 log2FC, respectively.

As for “CTCGAGGATATCAAGATCTGGCCTCGGCGGGTTAAAAGGAACCTCTAGCTAGCCGACTCACTATAGGGATAATCGCCCTGAGCAAAGACC”, the binding signal with pT7_6His-AlfaTag-HOXD13 came out at 0.632 ± 0.0825 log2FC; with pT7_6His-AlfaTag-ZIF268, 0.0267 ± 0.0801 log2FC.

Consider “CTCGAGGATATCAAGATCTGGCCTCGGCGCGTGGAGTGGAACCTCTAGCTAGCCGACTCACTATAGGGATAATCGCCCTGAGCAAAGACC”, for which the binding signal in the assay with pT7_6His-AlfaTag-HOXD13 is -0.822 ± 0.144 log2FC; in the assay with pT7_6His-AlfaTag-ZIF268 it was 0.252 ± 0.117 log2FC.

In the case of “CTCGAGGATATCAAGATCTGGCCTCGGCACACCACGCGGAACCTCTAGCTAGCCGACTCACTATAGGGATAATCGCCCTGAGCAAAGACC”, the binding signal with pT7_6His-AlfaTag-HOXD13 was -0.837 ± 0.131 log2FC; in the assay with pT7_6His-AlfaTag-ZIF268, 0.0231 ± 0.103 log2FC.

For “CTCGAGGATATCAAGATCTGGCCTCGGCGCGGGCGCGGGAACCTCTAGCTAGCCGACTCACTATAGGGATAATCGCCCTGAGCAAAGACC”, the results for the binding signal with pT7_6His-AlfaTag-HOXD13 and with pT7_6His-AlfaTag-ZIF268 were -1.05 ± 0.132 log2FC and 0.156 ± 0.102 log2FC, respectively.
